Measurements from the supplement of paper PMC6555819.

Assays:
Assay in all cases: PBM binding z-score (relative to random genomic background probes); higher = stronger binding; sequences stand for … in GC…GCGATTGACAGCGTAGAATGAAGG
[1] = tested on: FXR:RXRa (NR concentration 270 nM, RXRa partner concentration 90 nM)
How it was run: (§1)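 Probes were double-stranded and carried 34-nt variable regions with direct-repeat seeds, single-nucleotide variants, half-site ablations and random human genomic background sequences, printed on custom Agilent 4×180K protein-binding microarrays. Arrays were incubated 1 h with ligand-free nuclear receptor dimers in PBS pH 7.4, 2% milk, 0.02% Triton X-100, 1 mM DTT, 0.2 mg/mL BSA and 0.4 mg/ml salmon testes DNA. Antibodies against each partner (one per run) detected binding, and scanned fluorescence was regression-normalized. Binding z-scores use the random background probes as reference.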

[2] = tested on: LXRa:RXRa (NR concentration 270 nM, RXRa partner concentration 90 nM)
How it was run: as §1

[3] = tested on: LXRa homodimer (NR concentration 270 nM)
How it was run: as §1

[4] = tested on: LXRb:RXRa (NR concentration 270 nM, RXRa partner concentration 90 nM)
How it was run: as §1

[5] = tested on: LXRb homodimer (NR concentration 270 nM)
How it was run: as §1

[6] = tested on: PPARa:RXRa (NR concentration 270 nM, RXRa partner concentration 90 nM)
How it was run: as §1

[7] = tested on: PPARg:RXRa (NR concentration 180 nM, RXRa partner concentration 90 nM)
How it was run: as §1

[8] = tested on: PPARg:RXRa 270nM:90nM, anti-RXR (NR concentration 270 nM, RXRa partner concentration 90 nM)
How it was run: as §1

[9] = tested on: PPARg:RXRa 30nM:10nM, anti-RXR (NR concentration 30 nM, RXRa partner concentration 10 nM)
How it was run: as §1

[10] = tested on: PPARg:RXRa 90nM:30nM, anti-RXR (NR concentration 90 nM, RXRa partner concentration 30 nM)
How it was run: as §1

[11] = tested on: PPARg:RXRa DBDmut IVT, anti-RXR (DBD mutation: RXRa K156A/R161A, NR concentration 270 nM, RXRa partner concentration 90 nM)
How it was run: as §1

[12] = tested on: PPARg:RXRa IVT, anti-PPARg (NR concentration 270 nM, RXRa partner concentration 90 nM)
How it was run: as §1

[13] = tested on: PPARg DBDmut:RXRa IVT, anti-PPARg (DBD mutation: PPARg1 K132A/R137A, NR concentration 270 nM, RXRa partner concentration 90 nM)
How it was run: as §1

[14] = tested on: PPARg DBDmut IVT, anti-PPARg (DBD mutation: PPARg1 K132A/R137A, NR concentration 270 nM)
How it was run: as §1

[15] = tested on: PPARg homodimer (NR concentration 180 nM)
How it was run: as §1

[16] = tested on: PXR:RXRa (NR concentration 270 nM, RXRa partner concentration 90 nM)
How it was run: as §1

[17] = tested on: PXR homodimer (NR concentration 270 nM)
How it was run: as §1

[18] = tested on: RARa:RXR (NR concentration 270 nM, RXRa partner concentration 90 nM)
How it was run: as §1

[19] = tested on: RARa homodimer (NR concentration 270 nM)
How it was run: as §1

[20] = tested on: RARb:RXRa (NR concentration 270 nM, RXRa partner concentration 90 nM)
How it was run: as §1

Sequence	PBM binding z-score [1]	PBM binding z-score [2]	PBM binding z-score [3]	PBM binding z-score [4]	PBM binding z-score [5]	PBM binding z-score [6]	PBM binding z-score [7]	PBM binding z-score [8]	PBM binding z-score [9]	PBM binding z-score [10]	PBM binding z-score [11]	PBM binding z-score [12]	PBM binding z-score [13]	PBM binding z-score [14]	PBM binding z-score [15]	PBM binding z-score [16]	PBM binding z-score [17]	PBM binding z-score [18]	PBM binding z-score [19]	PBM binding z-score [20]
ACAGACAGGTGATGAAGGTAACTCACGCTATCAT	-0.0545	0.135	-0.0211	0.0443	-0.474	0.247	0.81	0.393	0.232	-0.0255	0.262	0.375	0.0319	-0.0294	0.0571	0.00932	0.106	0.165	0.142	0.289
ACTAGCAGTCCAAGTTTGGGTCACTCAAACAAAG	0.21	0.226	-0.0309	0.795	-0.524	1.13	-0.105	0.22	-0.155	-0.0965	-0.573	0.678	-0.264	-0.283	-0.0489	0.921	-0.137	1.4	-0.47	1.24
TCTTGTAGATCAGCAGGTTAACAAAGCTGGCCAA	0.321	0.368	-0.313	0.507	-0.6	1.21	0.102	1.77	2.61	2.21	1.62	0.747	-0.763	-0.365	0.0617	0.171	-0.584	0.489	-0.289	0.359
ACTATTAGTTGAGACGAGGGCAACCAATAGGTTG	0.56	0.143	-0.167	0.143	-0.0545	0.282	0.647	0.464	0.235	0.58	0.183	0.992	0.202	0.799	0.0729	1.75	0.385	1.5	0.723	1.09
AGAACGAGGTTATTAAGATCAGGGAATTGCGGTC	1.44	1.34	-0.0763	1.09	-0.115	2.15	1.26	1.68	0.389	0.958	2.38	2.16	0.246	0.0385	0.237	1.04	0.955	1.08	-0.125	1.32
TCTAGCAGGCCAGAGGGTCTCTCAAGAGGTACGG	-1.4	-0.676	-0.763	-0.66	-1.71	-0.298	0.13	0.975	1.38	1.06	0.543	-0.453	-1.92	-1.94	-0.634	-0.569	-1.12	-0.436	-0.894	-0.239
CCAGACAGGTGAGGAGGTAACTCAGCCTCGATTA	-0.0226	0.276	0.253	0.35	-0.29	0.831	0.403	0.546	-0.128	0.0478	0.968	0.86	-0.637	-0.654	0.632	0.016	0.482	0.341	0.613	0.524
TCATAAAGGTAATACAGGTGAAAGTCGGCATCTA	1.53	2.4	0.378	1.49	0.311	2.48	1.23	3	4.29	3.61	3.29	2.39	0.311	0.578	1.44	1.05	0.48	1.52	0.815	1.43
GGAACGAGGGCAAAGTTAATAGCATCTGTCGACG	1.04	0.812	-0.00751	0.878	-0.23	3.62	5.8	6.25	4.67	6.67	4	4.19	0.116	-0.54	0.877	1.19	0.225	1.24	0.00739	2.55
ACTATTAGTTGACTTATGGCAACCGATACGACGC	0.061	0.293	0.179	0.682	0.995	0.117	1.04	0.488	0.748	0.352	0.0133	0.165	1.06	1.08	0.983	0.367	0.358	0.397	1.2	0.351
TCTTGTAGATCGAAGGTTAAGAAAGCCGAAGCCT	0.669	0.667	-0.334	0.511	-0.593	2.25	3.11	5.23	4.1	5.26	1.1	1.32	-0.629	-0.226	0.155	0.143	-0.658	0.948	-0.208	0.667
TTACTAAGGTGAGCTGAGGTCGTTGATCCAACTC	2.26	1.54	-0.344	1.04	-0.663	1.97	0.363	1.26	0.174	0.711	2.04	2.66	0.501	0.0653	0.306	5.17	0.515	2.16	-0.407	2.07
CTCGAAAGGTCGGTTGAGGTGGGTATACGGATAA	2.11	1.35	0.0862	1.31	0.332	2.36	0.284	0.726	0.0658	0.243	-0.182	0.818	-0.122	-0.109	1.13	2.08	0.36	1.53	0.507	2.99
TCATATAGGTAAATGCTAGGTGAAAATCCGATCT	0.903	0.851	0.275	0.71	0.611	1.17	0.91	1.95	4.01	3.06	3.71	2.37	1.79	1.14	1.06	0.505	0.518	0.922	1.61	0.432
CCTACTGGGCCATCAGGTCGTTGATATCAACGTT	-0.00658	-0.372	-0.231	-0.0218	-0.541	0.992	1.22	2.22	0.274	1.41	4.23	4.12	-0.38	-0.752	0.382	0.0795	-0.323	0.272	-0.616	0.569
TAGCCTAGGTCCTTGGGCCAGTATAGTACGCATC	-1.55	-1.18	-1.24	-1.1	-1.16	-1.2	-0.0575	-0.847	-0.771	-0.944	-1	-0.913	-2.61	-1.34	-2.22	-1.19	-1.2	-1.44	-2.43	-0.495
TCTAGTTGGTCAAAGGTCACACACTCGAAATGCG	6.09	5.91	4	5.53	1.76	6.56	11.6	10	10.4	12.2	3.69	6.56	2.18	2.02	6.43	6.12	1.83	7.45	3.65	5.09
TCTCCGAGGACACGAAAGGTCAGAGCTCGACATC	3.26	3.9	2.63	3.48	0.562	3.68	1.53	2.82	2.39	2.44	1.67	1.97	0.778	0.343	2.54	4.22	0.558	4.27	0.52	4.47
TAGCCTAGGTCAGATAGGGCCAGTATACGCTATA	2.49	0.979	-0.0979	0.697	-0.375	1.59	0.726	0.567	-0.0576	0.283	0.509	1.38	0.269	0.324	0.391	1.37	-0.14	0.802	-0.488	3.05
CCTACTGGGCCATAAAGGTCATTGATGCCGATAA	3.55	4.42	3.57	4.21	0.574	4.79	4.32	4.68	2.1	4.45	3.2	4.78	-0.0892	0.0735	1.94	4.87	2.7	4.9	0.376	3.89
CGTACTGGGCCATCAGGTCATTGATATCAACGTT	1.44	1.12	0.948	1.53	-0.168	2.78	2.86	3.82	1.21	3.32	5.01	4.86	0.473	-0.333	1.12	1.67	0.831	1.88	-0.122	1.93
CCTACTGGGCCAAAAAGGTCATTCATGCCGATAA	3.81	4.85	4.27	4.54	0.914	4.85	3.37	4.13	1.87	3.58	3.69	3.97	-0.431	0.123	4.57	5.41	4.84	5.86	2.12	4.22
CCGACTGGGCCAAAGGTTACCATACTCAGTACGA	1.06	1.26	0.13	2	-0.974	5.39	10.7	9.42	9.58	10.6	3.77	5.5	0.219	-0.431	1.31	1.75	-0.189	3.1	0.224	2.22
ATACCAAGGTGATCGTGAGGTCGCTGATACTAAC	1.23	0.653	0.154	0.766	-0.474	1.15	0.701	0.558	-0.172	0.198	0.629	1.43	0.343	0.406	0.832	1.86	0.225	1.66	-0.0146	1.43
TCTCGTAGATCAAAGGTTAAGAAAGCCGAAGCCT	1.56	1.85	-0.119	1.9	-0.471	3.46	4.19	5.74	4.84	6	1.73	1.46	-0.063	-0.642	0.726	1.89	-0.203	2.71	0.027	1.69
TCTATTAGTTGAAGGGGAACCGACGAGTCCGTTT	1.21	1.19	0.437	1.19	0.829	1.23	0.0273	2.51	4.36	3.48	3	0.249	1.26	0.473	1.97	1.04	1.09	0.424	1.8	0.752
GCATATAGGTAATACAAGGCGAAAGTCCGATTGT	0.229	0.00213	0.175	-0.106	-0.482	0.752	0.874	0.503	0.39	0.229	4.13	2.28	0.423	0.106	0.176	0.00476	-0.179	0.458	-0.221	-0.0161
TCTATTAGTTGAAGGGCGACCGACGAGTCCGTTT	0.994	1.03	0.292	0.778	0.384	0.661	-0.000303	2.13	3.99	2.9	2.51	0.299	0.865	1.2	0.852	0.655	0.886	0.0781	0.844	0.714
TGAATGAGGTTATAACATCAGGGAACGTTGCAAA	1.52	1.46	-0.281	1.2	-0.639	2.52	1.12	1.54	0.946	1.41	0.822	1.57	1.79	0.499	0.614	0.813	-0.514	1.4	0.248	1.04
